Screening data: PubChem, National Center for Advancing Translational Sciences (NCATS)
Only some compounds are listed: those with a hit (about 10% of all), similar ones and a draw of the others.
HEK293 tox: Cytotoxic Profiling in HEK 293 Cell Line of Diverse Libraries Using Quantitative High-Throughput Screening; actives 6.6% (n = 94,000); HEK 293 viability, ATP luminescence (CellTiter-Glo), 48-72 h; Potency, µM (doses to about 115 µM), most hits filed as inhibitors; also: nearly all actives have a fitted effect of over 60% in size
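qHTS cytotoxicity; HEK 293, 250 cells/well; compound pinned; 48 or 72 hr, 37 degree Celsius, 5% CO2, 95% humidity; CellTiter-Glo, 10 min RT; luminescence (ATP).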
NPR1 antag: Natriuretic polypeptide receptor (hNpr1) antagonism - Primary qHTS; Potency, µM (series often up to 46.3 µM), hits mostly inhibitors; actives 1.6% (n = 76,000); Atrial natriuretic peptide receptor 1 (Homo sapiens), P16066; AID 1347048, 2019; HEK293 hNpr1 GloSensor cGMP, ANP-stimulated luminescence; calls by dose curve; also: nearly all actives have a fitted effect of over 60% in size
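Compound pre-incubated 30 min at room temperature on GloSensor-loaded HEK293 cells stably carrying hNpr1 and the pGS-40F cGMP biosensor. Stimulation uses hNppA at 0.1 nM final; luminescence is taken at baseline and 20 min post-agonist.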
Luciferase inh: Firefly luciferase inhibition profiling of diverse chemical library using quantitative high-throughput screening. Luciferin 4-monooxygenase (Photinus pyralis), P08659. purified P. pyralis luciferase, luminescence, biochemical. Potency, µM (series often up to 115 µM), usual class: inhibitors. actives 2.5% (n = 76,000); also: nearly all actives have a fitted effect of over 65% in size
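FLuc 10nM, D-luciferin 10uM, ATP 10uM, Mg acetate 10mM, Tris acetate pH 7.5, Tween/BSA; cpd qHTS; enzyme added last; CCD luminescence.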
NIH3T3 tox: Cytotoxic Profiling in NIH 3T3 Cell Line of Diverse Libraries Using Quantitative High-Throughput Screening | actives 4.3% (n = 94,000) | NIH 3T3 viability, CellTiter-Glo ATP luminescence, 48-72 h | Potency, µM (series often up to 96.7 µM), hits mostly inhibitors; also: nearly all actives have a fitted effect of over 55% in size
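Cytotoxicity was measured by CellTiter-Glo ATP luminescence after 48 or 72 h compound exposure at 37 °C. Mouse NIH 3T3 fibroblasts were seeded at 400 cells/well and dosed by 23 nL pin transfer.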
GPT2 inh: Primary qHTS assay for inhibitors of Glutamate pyruvate transaminase 2 (GPT2); Alanine aminotransferase 2 (Homo sapiens), Q8TD30; Recombinant GPT2, coupled pyruvate oxidase/HRP Amplex Red fluorescence; Potency, µM (doses to about 57.7 µM), most hits filed as inhibitors; actives 0.25% (n = 100,000); AID 1671188, 2021; also: nearly all actives have a fitted effect of over 60% in size
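Inhibition is scored from Amplex Red fluorescence generated when pyruvate oxidase and HRP act on pyruvate released by GPT2. Reactions contain 10ng/uL enzyme, 250uM a-KG and 2mM L-alanine and run 30 min at room temperature.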
NPR1 antag cnf: Natriuretic polypeptide receptor (hNpr1) antagonism - Confirmation | shares compounds with NPR1 antag | HEK293 hNpr1 cGMP GloSensor luminescence, ANP-stimulated | Potency, µM (doses to about 57.6 µM), hits mostly inhibitors | actives 76% (n = 1,400) | AID 1347044, 2019; calls by dose curve; also: nearly all actives have a fitted effect of over 70% in size
Npr2 selectivity: Natriuretic polypeptide receptor (hNpr2) antagonism - Subtype selectivity assay. shares compounds with NPR1 antag. HEK293 hNpr2 GloSensor cGMP luminescence, CNP-stimulated. Potency, µM (series often up to 57.6 µM), usual class: inhibitors. actives 67% (n = 1,400); calls by dose curve; also: nearly all actives have a fitted effect of over 70% in size
FLuc inh counter: Natriuretic polypeptide receptor (hNpr1) antagonism - Confirmation firefly luciferase (FLuc) inhibition counterscreen; shares compounds with NPR1 antag; purified FLuc enzyme, luminescence, Km substrate; Potency, µM (doses to about 57.6 µM), actives largely listed as inhibitors; actives 0.7% (n = 1,400)
GloSensor ctrl: Natriuretic polypeptide receptor (hNpr1) antagonism - Counterscreen GloSensor control cell line; shares compounds with NPR1 antag; Potency, µM (series often up to 57.6 µM), actives largely listed as inhibitors; AID 1347051, 2019; actives 69% (n = 1,400); HEK293 GloSensor cGMP, SNP-stimulated, luminescence; calls by dose curve; also: nearly all actives have a fitted effect of over 70% in size
Numbers stand for hits; n = inactive; u = inconclusive; x = no result given. Unless noted, calls follow the shape of the dose curve; as a rule, active = well fitted curve in the direction sought with a large enough effect; inconclusive = small, poorly fitted or top-dose-only effect, or another doubt; inactive = no such curve, though single readings can be large; an effect the other way counts as inactive or inconclusive.

SMILES	HEK293 tox	NPR1 antag	Luciferase inh	NIH3T3 tox	GPT2 inh	NPR1 antag cnf	Npr2 selectivity	FLuc inh counter	GloSensor ctrl
O=C(c1ccsc1)N1[C@H]2CC[C@@H]1c1cnc(-c3ccc(F)cc3)nc1C2	39.8µM	8.91µM	n	n	n	13.7µM	10.9µM	n	12.2µM
COc1cc2c(cc1Oc1cccc(N(C)C)c1)NC(=O)C21CCN(Cc2ccccc2)CC1	28.2µM	11.2µM	n	25.1µM	n	17.2µM	19.3µM	n	9.68µM
COc1cc2c(cc1Oc1cccc(N(C)C)c1)NC(=O)C21CCN(Cc2cccc(O)c2)CC1	25.1µM	11.2µM	n	u	n	19.3µM	21.7µM	n	17.2µM
CCn1nccc1C(=O)N1[C@H]2CC[C@@H]1c1cnc(-c3ccccc3)nc1C2	u	12.6µM	n	n	n	17.2µM	21.7µM	n	15.3µM
C[C@H]1C/C=C/[C@H]2[C@@H]3O[C@]3(C)[C@@H](C)[C@H]3[C@H](Cc4ccccc4)NC(=O)[C@]32OC(=O)O/C=C/[C@@](C)(O)C1=O	x	x	x	x	n	x	x	x	x
O=C(CC1CCCC1)N1[C@H]2CC[C@@H]1c1cnc(-c3ccc(F)cc3)nc1C2	u	3.98µM	n	n	n	4.32µM	6.11µM	n	4.32µM
CCCS(=O)(=O)N1[C@H]2CC[C@@H]1c1cnc(-c3ccc(F)cc3)nc1C2	u	17.8µM	n	u	n	17.2µM	19.3µM	n	13.7µM
O=C(Cc1ccc(Cl)cc1)N1Cc2ccccc2CC2(CCCN2CC2CCNC2)C1 (stereo unspecified)	28.2µM	x	x	15.8µM	n	21.7µM	6.11µM	n	n
COc1ccccc1C(=O)N1[C@H]2CC[C@@H]1c1cnc(-c3ccc(F)cc3)nc1C2	u	8.91µM	n	u	n	17.2µM	15.3µM	n	12.2µM
COc1ccc(CN2CCC3(CC2)C(=O)Nc2ccccc23)cc1	n	x	x	n	n	x	x	x	x
CCC(C)(O)C1(C(=O)O)COC(=O)C1 (stereo unspecified)	x	x	x	x	n	x	x	x	x
C[C@H]1C(=O)O[C@H]2[C@H](O)[C@]34C5OC(=O)[C@]3(O[C@@H]3OC(=O)[C@H](O)C34[C@H](C(C)(C)C)[C@H]5O)C12O (stereo partly specified)	x	x	x	x	n	x	x	x	x
C[C@@H]1O[C@@H](OC2CCC3(C=O)C(CCC4C3CCC3(C)C(C5=CC(=O)OC5)C(O)CC43O)C2)[C@H](O)[C@H](O)[C@H]1O[C@@H]1O[C@H](CO)[C@@H](O)[C@H](O)[C@H]1O (stereo partly specified)	x	x	x	x	n	x	x	x	x
COCCOCC(=O)N1[C@H]2CC[C@@H]1c1cnc(-c3ccc(F)cc3)nc1C2	n	n	n	u	n	x	x	x	x
O=C(Cc1ccccc1)N1Cc2ccccc2CC2(CCCN2Cc2ccncc2)C1 (stereo unspecified)	u	x	x	n	n	x	x	x	x
CCC(CC)c1cc([C@H]2CN3CC[C@H]2C[C@@H]3CNC(=O)COc2ccccc2)nc(-c2ccncc2)n1	28.2µM	11.2µM	n	22.4µM	n	17.2µM	17.2µM	n	n
Cn1nccc1C(=O)N1[C@H]2CC[C@@H]1c1cnc(-c3ccc(F)cc3)nc1C2	u	u	n	u	n	x	x	x	x
CCCCOC(=O)N1C[C@H](C(=O)OCC)[C@H]2c3ccccc3NC(=O)[C@]21C	u	x	x	n	n	x	x	x	x
